Among the test systems are SR leukemia; RPMI-8226 leukemia; OVCAR-8 ovarian; OVCAR-5 ovarian; OVCAR-4 ovarian; SK-OV-3 ovarian; IGROV1 ovarian; OVCAR-3 ovarian; HS 578T breast; NCI/ADR-RES ovarian.
What all share (experiment): NCI-60 one-dose screen, 48 h (100 = growth as untreated, 0 = no growth, -100 = all killed)
Common to all, as to details: 10 µM unless noted

SMILES strings stand for the structures. Compounds without any hit were thinned out: in the full panel of roughly 83,000, 20% have a hit.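 In brief: 96-well plates, 48 h treatment, single concentration, percent growth endpoint.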 A number with no mark means an inactive call. Activity calls are given as the source filed them. The calls were made as follows: active = growth percent below 10; inactive = the rest.

With `O=C(Nc1ccccc1)c1ccco1`, the growth is 100% with SR leukemia; 105% in the assay with RPMI-8226 leukemia; 101% in the assay with OVCAR-8 ovarian; 110% in the assay on OVCAR-5 ovarian; 100% in the assay on OVCAR-4 ovarian; 103% with SK-OV-3 ovarian. Besides, the growth is 105% in the assay with IGROV1 ovarian, 114% in the assay on OVCAR-3 ovarian, 103% in the assay on HS 578T breast and 107% in the assay with NCI/ADR-RES ovarian.
For the molecule `Oc1ccc(N=Cc2ccc(OCc3ccccc3)cc2)cc1`, the growth with SR leukemia is 97.4%; in the assay on RPMI-8226 leukemia, 96.7%; in the assay with OVCAR-8 ovarian it was 96.3%; with OVCAR-5 ovarian, 111%; in the assay on OVCAR-4 ovarian, 95.2%; in the assay with SK-OV-3 ovarian it was 112%. The growth was 108% with IGROV1 ovarian, 103% with OVCAR-3 ovarian, 104% in the assay with HS 578T breast and 95.6% in the assay on NCI/ADR-RES ovarian.
For `CC(C)C(C)(C)C(=O)C(C)(C)C(C)(C)C`, the growth in the assay on SR leukemia is 100%; in the assay with RPMI-8226 leukemia, 96.1%; in the assay with OVCAR-8 ovarian, 99.1%; in the assay with OVCAR-5 ovarian, 97.5%; in the assay with OVCAR-4 ovarian it was 117%; in the assay on SK-OV-3 ovarian, 82.8%. Besides, the growth in the assay on IGROV1 ovarian is 105%; in the assay on OVCAR-3 ovarian, 80.3%; with HS 578T breast it was 93.9%; with NCI/ADR-RES ovarian it was 104%.
Consider `COC1OC(C(COC(C)=O)OC(C)=O)C(OC(C)=O)C(OC(C)=O)C1OC(C)=O` (stereo not given), for which the growth was 87.3% with SR leukemia; 98.7% with RPMI-8226 leukemia; 103% with OVCAR-8 ovarian; 89.7% with OVCAR-5 ovarian; 107% in the assay on OVCAR-4 ovarian; 110% with SK-OV-3 ovarian. Besides, the growth in the assay on IGROV1 ovarian is 104%; with OVCAR-3 ovarian it was 118%; with HS 578T breast, 129%; in the assay with NCI/ADR-RES ovarian, 105%.
Regarding `CC(C)OCC(CCl)OC(=O)Nc1ccccc1` (stereo not given), the growth is 117% in the assay on SR leukemia; 109% in the assay with RPMI-8226 leukemia; 97.9% with OVCAR-8 ovarian; 104% in the assay on OVCAR-5 ovarian; 101% in the assay on OVCAR-4 ovarian; 97.6% in the assay on SK-OV-3 ovarian. Also, the growth in the assay with IGROV1 ovarian was 105%; with OVCAR-3 ovarian it was 101%; with HS 578T breast it was 114%; in the assay with NCI/ADR-RES ovarian, 107%.
With `COc1ccc(C2CC(c3ccccc3)=Nc3ccccc3S2)cc1` (stereo not given), the growth with SR leukemia was 49%; in the assay with RPMI-8226 leukemia it was 82.1%; in the assay with OVCAR-8 ovarian, 115%; in the assay on OVCAR-5 ovarian, 116%; in the assay with OVCAR-4 ovarian, 97.2%; in the assay with SK-OV-3 ovarian it was 95.3%. Besides, the growth is 92% in the assay with IGROV1 ovarian, 93.3% in the assay on OVCAR-3 ovarian, 102% in the assay on HS 578T breast and 94.7% with NCI/ADR-RES ovarian.
For `Nc1nc(N)nc(N2CCCCC2)n1`, the growth is 97.9% with SR leukemia; 101% in the assay with RPMI-8226 leukemia; 105% with OVCAR-8 ovarian; 102% in the assay with OVCAR-5 ovarian; 111% in the assay on OVCAR-4 ovarian; 106% in the assay on SK-OV-3 ovarian. Also, the growth was 96% in the assay on IGROV1 ovarian, 105% with OVCAR-3 ovarian, 97.3% in the assay with HS 578T breast and 110% with NCI/ADR-RES ovarian.
In the case of `COc1cccc(C(=O)O)c1OC`, the growth in the assay with SR leukemia is 101%; with RPMI-8226 leukemia, 101%; in the assay on OVCAR-8 ovarian, 101%; with OVCAR-5 ovarian it was 85.9%; with OVCAR-4 ovarian, 95%; in the assay on SK-OV-3 ovarian, 91.6%. The growth in the assay with IGROV1 ovarian is 99.4%; with OVCAR-3 ovarian, 106%; in the assay on HS 578T breast it was 88.9%; in the assay with NCI/ADR-RES ovarian it was 99.4%.
Regarding `O=C(O)C1CSC(c2ccccc2)N1` (stereo not given), the growth with SR leukemia was 115%; in the assay with RPMI-8226 leukemia, 107%; in the assay on OVCAR-8 ovarian it was 106%; in the assay on OVCAR-5 ovarian, 98.2%; in the assay with OVCAR-4 ovarian, 111%; in the assay with SK-OV-3 ovarian, 99.5%. In addition, the growth was 105% in the assay on IGROV1 ovarian, 104% with OVCAR-3 ovarian, 88.4% in the assay on HS 578T breast and 99.2% in the assay on NCI/ADR-RES ovarian.
For `CC(CCC#N)(CCC#N)C(=O)c1ccccc1`, the growth in the assay on SR leukemia is 104%; with RPMI-8226 leukemia it was 101%; in the assay on OVCAR-8 ovarian it was 105%; in the assay with OVCAR-5 ovarian it was 109%; with OVCAR-4 ovarian it was 90%; in the assay on SK-OV-3 ovarian it was 115%. For the same molecule, the growth was 125% with IGROV1 ovarian, 123% with OVCAR-3 ovarian, 97.8% with HS 578T breast and 106% in the assay on NCI/ADR-RES ovarian.
Consider `CC1CCC(C)(C)c2ccccc21` (stereo not given), for which the growth with SR leukemia is 107%; in the assay on RPMI-8226 leukemia, 117%; in the assay with OVCAR-8 ovarian, 105%; in the assay with OVCAR-5 ovarian it was 92.4%; with OVCAR-4 ovarian it was 98.2%; with SK-OV-3 ovarian it was 101%. The growth is 98.4% with IGROV1 ovarian, 114% with OVCAR-3 ovarian, 105% in the assay on HS 578T breast and 101% with NCI/ADR-RES ovarian.
As for `C=CCN1CCCC1=O`, the growth in the assay with SR leukemia was 90.2%; with RPMI-8226 leukemia, 96.6%; in the assay on OVCAR-8 ovarian, 110%; in the assay on OVCAR-5 ovarian, 124%; in the assay on OVCAR-4 ovarian it was 94.8%; in the assay with SK-OV-3 ovarian it was 92.9%. Besides, the growth with IGROV1 ovarian is 114%; in the assay with OVCAR-3 ovarian, 128%; with HS 578T breast, 109%; in the assay with NCI/ADR-RES ovarian, 110%.
With `COc1ccc2c(Cl)cc(NC(=O)Nc3c(C)cccc3C)nc2c1`, the growth with SR leukemia is 63.4%; with RPMI-8226 leukemia it was 73%; in the assay on OVCAR-8 ovarian, 61.3%; in the assay with OVCAR-5 ovarian, 83%; in the assay on OVCAR-4 ovarian, -14.7% (active); with SK-OV-3 ovarian, -6.49% (active). Moreover, the growth in the assay with IGROV1 ovarian was 52.3%; with OVCAR-3 ovarian it was 78.2%; with HS 578T breast, 57.2%; in the assay on NCI/ADR-RES ovarian, 78.2%.
For the molecule `Cc1cc(=O)n(Nc2ccccc2)c(O)c1C#N`, the growth in the assay on SR leukemia is 88.9%; with RPMI-8226 leukemia, 99.8%; with OVCAR-8 ovarian, 106%; with OVCAR-5 ovarian, 105%; with OVCAR-4 ovarian it was 108%; with SK-OV-3 ovarian it was 99.6%. Also, the growth is 101% in the assay with IGROV1 ovarian, 98.6% in the assay with OVCAR-3 ovarian, 100% in the assay on HS 578T breast and 102% in the assay with NCI/ADR-RES ovarian.
